The nature of assay [1]: NCI Yeast Anticancer Drug Screen. Data for the rad50 strain (AID 155).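 Further: 0% = growth of vehicle-only cultures of the same strain.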 To be noted: S. cerevisiae rad50 strain growth inhibition; at 50.0 µM; stronger effect = higher value. In outline:
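Compounds were tested on a yeast strain with an engineered DNA damage repair alteration; the reported value is growth inhibition normalised to vehicle treatment.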

Assay [2] is described as follows: NCI Yeast Anticancer Drug Screen. Data for the mec2-1 strain (AID 157). The following applies: S. cerevisiae mec2-1 strain, at 50.0 µM, stronger effect = higher value. The procedure, abridged: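 mec2-1 yeast strain, carrying an alteration in DNA damage repair or cell cycle control, was exposed to compounds; growth inhibition was measured relative to vehicle-treated controls.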

A short description of assay [3]: NCI Yeast Anticancer Drug Screen. Data for the sgs1 mgt1 strain (AID 161).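 Further: 0% = growth of cultures given vehicle only.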 To be noted: S. cerevisiae sgs1 mgt1 strain, at 50.0 µM, stronger effect = higher value. In outline: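 This yeast growth screen uses a strain with defined DNA-repair lesions; compound-treated growth is compared with vehicle-treated growth.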
Assay [4] can be described thus: NCI Yeast Anticancer Drug Screen. Data for the cln2 rad14 strain (AID 165).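 Further: 0% = growth equal to vehicle treated cultures.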 The following applies: S. cerevisiae cln2 rad14 strain, at 50.0 µM, stronger effect = higher value. The procedure, abridged: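 Yeast carrying cln2 and rad14 alterations (cell cycle control and DNA damage repair) were exposed to compounds. Growth inhibition was measured against vehicle-treated controls.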

A short description of assay [5]: NCI Yeast Anticancer Drug Screen. Data for the bub3 strain (AID 167). To be noted: S. cerevisiae bub3 mutant strain, at 50.0 µM, stronger effect = higher value. The procedure, abridged: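 Growth of a checkpoint-deficient yeast mutant is measured after compound exposure. Values represent inhibition relative to vehicle.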
The nature of assay [6]: NCI Yeast Anticancer Drug Screen. Data for the mlh1 rad18 strain (AID 175). To be noted: S. cerevisiae mlh1 rad18 strain growth inhibition; at 50.0 µM; stronger effect = higher value. In outline:
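Growth inhibition of the yeast strain was measured after compound exposure and expressed relative to vehicle-treated controls. The strain carries defined defects in DNA damage repair.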

Compounds without any hit were thinned out: in the full panel of roughly 79,000, 15% have a hit. Values without a mark were called inactive. Active and inactive are the calls of the source. No stated cut-off is given here; in the data, active means growth inhibition above about 70%; inactive means the rest.

In PubChem BioAssay (NCI) one finds growth inhibition data, which are given here for 21 compounds.

`O=C1C(Br)=C(Br)C(=O)C2=C1C1c3ccccc3C2c2ccccc21`: the growth inhibition in assay [1] is 98.5% (active); in assay [2], 98.2% (active); in assay [3], 97.8% (active); in assay [4], 97% (active); in assay [5], 98.2% (active); in assay [6], 97.8% (active).
For the compound `O=[N+]([O-])c1ccccc1SCl`, the growth inhibition is 11.7% in assay [1]; 5.5% in assay [2]; 5.05% in assay [3]; -21.9% in assay [4]; 2% in assay [5]; 6.7% in assay [6].
Regarding `Oc1ccccc1C=Nc1ccc(N2CCOCC2)cc1`, the growth inhibition was 2.65% in assay [1]; -3.7% in assay [2]; 10.1% in assay [3]; -4.2% in assay [4]; 2.05% in assay [5]; -2.35% in assay [6].
Turning to `COC/C=C\COC`, the growth inhibition in assay [1] was 3.45%; in assay [2], 5%; in assay [3], 17.6%; in assay [4] it was -2.15%; in assay [5], -6.3%; in assay [6], 22.1%.
Regarding `CCOC(=O)C1(C(=O)OCC)OC(=O)NC2=C1CCCC2`, the growth inhibition in assay [1] was -13.3%; in assay [2], -29.1%; in assay [3] it was -8.6%; in assay [4] it was -15.7%; in assay [5], -1.95%; in assay [6], -23.9%.
Turning to `O/N=C1/CC2CCCCC2CC1(O)c1ccccc1` (stereo unspecified), the growth inhibition in assay [1] was 17.3%; in assay [2] it was 19.1%; in assay [3], 17.6%; in assay [4], 18.4%; in assay [5] it was -3.55%; in assay [6] it was 30.4%.
`CNC(=S)SCc1ccc(Cl)cc1`: the growth inhibition in assay [1] was -10.6%; in assay [2] it was -12.5%; in assay [3], 11.4%; in assay [4], -36.6%; in assay [5] it was 40.8%; in assay [6], 2.7%.
Take `CC(=O)Oc1ccccc1C1CCCCC1`: the growth inhibition in assay [1] is -1.7%; in assay [2] it was -28.6%; in assay [3] it was -2.5%; in assay [4] it was 17.2%; in assay [5] it was -11.9%; in assay [6], 0.9%.
With `ON(C(=NCc1ccccc1)c1ccccc1)c1ccccc1`, the growth inhibition is 2.25% in assay [1]; 10.6% in assay [2]; 9.65% in assay [3]; -17.4% in assay [4]; 12.4% in assay [5]; 14.7% in assay [6].
Turning to `CSCCCN(CCCSC)CCCSC`, the growth inhibition was -12.6% in assay [1]; -12.9% in assay [2]; -0.3% in assay [3]; 5.5% in assay [4]; 4.5% in assay [5]; -26.6% in assay [6].
Regarding `CC(=O)/C=C/C=C/c1ccco1`, the growth inhibition in assay [1] is -0.85%; in assay [2], 1.3%; in assay [3], 9.15%; in assay [4], -9.7%; in assay [5], 10.4%; in assay [6], 11.6%.
Consider `CCSC(N)=Nc1ccccc1` (tested in a mixture with another compound), for which the growth inhibition in assay [1] is 13.2%; in assay [2], 9.5%; in assay [3] it was 21.8%; in assay [4] it was 13.3%; in assay [5], 12.1%; in assay [6], 18.1%.
`O=[N+]([O-])c1cccc2c(-c3nccc4c([N+](=O)[O-])cccc34)nccc12`: the growth inhibition is -16.9% in assay [1]; -1.35% in assay [2]; -19.4% in assay [3]; -21.8% in assay [4]; -16.2% in assay [5]; -19% in assay [6].
Take `O=C(C[n+]1ccccc1)c1ccccc1`: the growth inhibition in assay [1] was 1.75%; in assay [2] it was -4.4%; in assay [3], -2.4%; in assay [4], -18.5%; in assay [5], 9.45%; in assay [6] it was 30.7%.
With `O=C(O)C(Cc1ccc2c(c1)CCC2)(Cc1ccc2c(c1)CCC2)C(=O)O`, the growth inhibition in assay [1] is 26.9%; in assay [2], 13.3%; in assay [3], -4%; in assay [4] it was 33.3%; in assay [5], 22.8%; in assay [6], 12.1%.
As to `O=C(Nc1ccccc1)n1cc(-c2ccccn2)c(N2CCOCC2)n1`, the growth inhibition in assay [1] was -4.6%; in assay [2] it was -11.1%; in assay [3] it was 6.15%; in assay [4], -64.5%; in assay [5], -12.9%; in assay [6] it was -14.4%.
As to `O=C1CCC(C(=O)Nc2ccc(Cl)cc2Cl)N1` (stereo unspecified), the growth inhibition was -0.15% in assay [1]; 3.3% in assay [2]; 7.2% in assay [3]; 42.4% in assay [4]; 3.45% in assay [5]; 8.75% in assay [6].
With `c1ccc(-c2oc3ccc4ccccc4c3c2-c2ccc(OCCN3CCCC3)cc2)cc1`, the growth inhibition was 75.8% (active) in assay [1]; 58.4% in assay [2]; 66.8% in assay [3]; 61.2% in assay [4]; 51.4% in assay [5]; 61.5% in assay [6].
Turning to `c1ccc2c(c1)ccc1ccc3ocnc3c12`, the growth inhibition in assay [1] was 6.45%; in assay [2], -0.95%; in assay [3] it was -3.15%; in assay [4] it was -6.6%; in assay [5] it was 9.15%; in assay [6], 10%.
Take `COC1C(/C=C/C(C)=O)OC2OC(C)(C)OC21` (stereo unspecified): the growth inhibition in assay [1] is 1.7%; in assay [2] it was 1.35%; in assay [3] it was 3.85%; in assay [4], -9.45%; in assay [5] it was 2.3%; in assay [6], -1.55%.
Take `C=Cc1c(C)c(C)c(C=C)c(C)c1C`: the growth inhibition is -3.85% in assay [1]; 6.65% in assay [2]; -8.2% in assay [3]; 4.75% in assay [4]; -10.2% in assay [5]; -17.3% in assay [6].
